The entries come from a sample that favours hits as a whole.
Dicer inh: inhibitors of human Dicer processing of pre-microRNA; Q9UPY3; cat-ELCCA pre-miR-21 Dicer processing, chemiluminescence; hits give high values; z-score at 25 µM; 47,000 tested, 6% active; AID 1347074; in the data active = z-score above about 3, passing the limit was not always enough;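 also: higher signal means more uncleaved substrate so more Dicer inhibition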
Each line names hits and unclear results; the compound was inactive in the other large screens.

C=C(C)Cn1c(C2CC(=O)N(c3ccc(OCC)cc3)C2)nc2ccccc21 (stereo unspecified)	none
CCOC(=O)C1=C(C)Nc2nc3ccccc3n2C1c1ccccc1F (stereo unspecified)	none
Cc1cc(C)cc(Sc2c([N+](=O)[O-])ncn2C)c1	none
CCc1nnc2c3c4c(sc3ncn12)CC(C)CC4 (stereo unspecified)	none
Cc1nc2ccccc2n1C1CC(=O)N(c2ccc(F)cc2)C1=O (stereo unspecified)	none
O=S(=O)(Nc1cccc(-c2cn3ccccc3n2)c1)c1ccc(Br)cc1	Dicer inh 4.43
Cc1nnc(SCC(=O)Nc2sc3c(c2C#N)CCCC3)s1	Dicer inh 3.4
COc1ccc(Nc2nc(-c3c(C)nc4ccccn34)cs2)cc1	Dicer inh 3.56
CC(C)CC(NC(=O)Cc1ccsc1)C(=O)NNC(=O)c1ccccc1Cl (stereo unspecified)	none
Cc1nc2ccccn2c1-c1csc(Nc2cccc(O)c2)n1	Dicer inh 6.5
O=C(Oc1c(-c2ccccc2)c(=O)n2c3c(cccc13)CC2)c1ccccc1	none
O=C(NNC(=O)c1ncc(C(F)(F)F)cc1Cl)c1ccc(Cl)cc1	none
CC(=O)n1nc(-c2cccnc2)nc1N	Dicer inh 5.53
CCOc1cc(C2c3c(oc4ccc(F)cc4c3=O)C(=O)N2Cc2ccc(C)cc2)ccc1O (stereo unspecified)	none
O=[N+]([O-])c1ccc(Oc2c(Cl)cccc2Cl)cc1	none
CCOC(=O)CNC(=O)c1ccc(C(F)(F)F)cc1	none
CCOC(=O)c1cc2cc(OCc3ccccc3)ccc2n1C(=O)c1ccccc1C(=O)O	Dicer inh 3.07
CCOC(=O)c1sc(N2C(=O)C(O)=C(C(=O)c3ccco3)C2c2ccc(C(C)(C)C)cc2)nc1C (stereo unspecified)	none
Cc1nc(SCC(=O)c2ccc(Cl)cc2)n[nH]1	none
CSC1=NCCN1S(=O)(=O)c1cc(Cl)c(Cl)cc1Cl	none
O=C(Oc1ccccc1)Oc1ccc2sc(=O)oc2c1	none
COc1cccc(C2C(C(=O)OC(C)C)=C(C)NC3=C2C(=O)CC(c2ccccc2)C3)c1OC (stereo unspecified)	Dicer inh 7.6
NC(=O)C1CCN(C(=O)CCC(=O)O)CC1	Dicer inh 3.5
Brc1ccc2c(c1)CN(C1CCCCC1)CO2	none
O=C(O)c1nnn(-c2ccccc2Oc2ccc(Cl)cc2Cl)c1-c1ccccc1	none
CCOc1ccccc1C1Nc2ccc(C)cc2-c2cc(C)nn21 (stereo unspecified)	Dicer inh 4.1
CCCS(=O)(=O)c1c(S(=O)(=O)CCC)c2ccccn2c1C(=O)c1ccc(C)cc1	none
COc1ccc(NC(=O)c2cc(C(C)(C)C)nn2Cc2ccc(F)cc2)cc1OC1CCCC1	none
COc1ccccc1-c1cc(C(=O)O)c2ccccc2n1	none
COc1ccc(CN2C(=O)c3oc4ccc(Cl)cc4c(=O)c3C2c2ccc(O)cc2)cc1 (stereo unspecified)	none
CN(C)c1ccc(C2C(C#N)=C(N)Oc3c2sc2ccccc32)cc1 (stereo unspecified)	Dicer inh 6
COc1ccc(OC2C(=O)N(Cc3ccc4c(c3)OCO4)C2c2ccc(F)cc2)cc1 (stereo unspecified)	none
O=C(O)c1ccc(COc2cccc(Cl)c2)o1	none
COc1cc([N+](=O)[O-])c(C)cc1Sc1ccc(C)cc1	none
CC1CN(c2nc3ccccc3nc2SCC(=O)NC2CCCC2)CC(C)O1 (stereo unspecified)	none
CCOc1ccc(C(=O)CC2(O)C(=O)Nc3ccccc32)cc1 (stereo unspecified)	Dicer inh 3.36
O=C(CCc1ccc(O)cc1)NNC(=S)Nc1ccc(F)cc1	none
O=c1c2c(F)cccc2nc2sc3ccc(Cl)cc3n12	none
CN(CCO)c1cc(C(F)(F)F)nc2ccccc12	none
CCOC(=O)c1sc2c(c1O)c(=O)n(-c1ccccc1)c(=S)n2-c1ccccc1	none
CC(C)(C)C(=O)Oc1ccc2c(=O)c(Oc3ccccc3Br)coc2c1	none
Cc1nn(-c2ccccc2)cc1C=C1C(=O)N(C)C(=O)N(C)C1=O	none
Cc1ccc(N2CC(O)=C(c3nc4ccccc4c(=O)[nH]3)C2=N)cc1	none
CCCOC(=O)C1=C(C)NC2=C(C(=O)CC(C)(C)C2)C1c1ccc(N(CC)CC)cc1 (stereo unspecified)	none
O=C(O/N=C/c1ncc(C(F)(F)F)cc1Sc1ccc(Cl)cc1)c1cccs1	none
CC1=C(C(=O)OCc2ccccc2)C(c2cccc(O)c2)C2=C(CC(c3ccccc3)CC2=O)N1 (stereo unspecified)	Dicer inh 3
CCCNc1nc2c(c(=O)[nH]c(=O)n2C)n1CCO	none
CC1(C)CC(NCC(=O)N2c3ccccc3Sc3ccc(Cl)cc32)CC(C)(C)N1	Dicer inh 3.3
CCOC(=N)c1ccc([N+](=O)[O-])s1	none
CCOC(=O)c1c(SC)nc2c(Cl)cccc2c1Oc1cccc(Cl)c1	none
COC(=O)c1ccc(C2C(C#N)=C(N)Oc3n[nH]c(-c4ccc5c(c4)OCO5)c32)cc1 (stereo unspecified)	none
CCOC(=O)C1=C(C)Nc2nc3ccccc3n2C1c1ccc(CC)cc1 (stereo unspecified)	none
O=C1CC(c2nc3ccccc3n2Cc2ccc(Cl)cc2)CN1c1ccccc1 (stereo unspecified)	Dicer inh 5.91
COC(=O)c1c(C)n(S(C)(=O)=O)c2cc(C)c(NS(C)(=O)=O)cc12	none
Cc1ccc(S(=O)(=O)n2nc(C)cc2C)cc1	none
CCOC(=O)c1c(NC(=O)CSc2nnc3c(n2)[nH]c2ccccc23)sc2c1CCCC2	none
COc1ccc(CCN2C(=O)C(Oc3ccccc3C)C2c2ccc3c(c2)OCO3)cc1 (stereo unspecified)	none
O=C1CC(c2ccccc2)CC2=C1C(c1cccnc1)Nc1ccccc1N2 (stereo unspecified)	none
Cc1ccc(/C(O)=C2/C(=O)C(=O)N(CC3CCCO3)C23C(=O)N(C)c2ccccc23)cc1F (stereo unspecified)	none
Cn1nc(-c2ccc(-c3ccn(S(C)(=O)=O)n3)s2)cc1C(F)(F)F	Dicer inh 3.97
Cc1onc(-c2c(Cl)cccc2Cl)c1NC(=O)Nc1ccc(Oc2ccc(Cl)cc2)nc1	none
Cc1ccc2ccc(C(Nc3ccccn3)c3ccccc3F)c(O)c2n1 (stereo unspecified)	none
Nc1ccc2oc(-c3ccccc3)nc2c1	none
COc1ccc(N(Cc2ccccn2)C(=O)c2ccc(F)cc2)cc1	none
Cc1cc(C)cc(-c2nc(-c3ccccc3)no2)c1	Dicer inh 4.7
O=C1NC2NC(=O)N(c3ccccc3)C2N1 (stereo unspecified)	none
CNC(=S)NNC(=O)CSc1cc(C(F)(F)F)nc2ccccc12	none
CC1=C(C(=O)OC(C)C)C(c2ccccc2F)C2=C(CC(c3cccs3)CC2=O)N1 (stereo unspecified)	none
CC(C)C[C@H](NC(=O)OC(C)(C)C)C(=O)OCc1ccc(CC(=O)O)cc1	none
Cc1ccc(/C(O)=C2\C(=O)C(=O)N(CCN3CCOCC3)C2c2cccnc2)cc1 (stereo unspecified)	none
